Screens deposited in PubChem BioAssay by National Center for Advancing Translational Sciences (NCATS).
A selection: hits, their analogues and other compounds. The true share with any hit is near 6%.
D1 PAM = enhances dopamine response at the human D1 receptor | P21728 | HEK293 TREx D1 cells, calcium flux, dopamine EC20 potentiation | potentiation, % at 10 µM | 360,000 compounds, 0.036% hits | AID 504651; in the data active = potentiation above about 30%
D3 antag = D3 dopamine receptor (human) antagonism; P35462; D3R cells, DiscoveRx beta-arrestin luminescence, antagonist mode; stronger effect = lower value; max response, negative = inhibition, %; 360,000 compounds, 2.5% hits; AID 652054; in the data active = max response below about -50%
Target sequence (P35462 whole entry, looked up): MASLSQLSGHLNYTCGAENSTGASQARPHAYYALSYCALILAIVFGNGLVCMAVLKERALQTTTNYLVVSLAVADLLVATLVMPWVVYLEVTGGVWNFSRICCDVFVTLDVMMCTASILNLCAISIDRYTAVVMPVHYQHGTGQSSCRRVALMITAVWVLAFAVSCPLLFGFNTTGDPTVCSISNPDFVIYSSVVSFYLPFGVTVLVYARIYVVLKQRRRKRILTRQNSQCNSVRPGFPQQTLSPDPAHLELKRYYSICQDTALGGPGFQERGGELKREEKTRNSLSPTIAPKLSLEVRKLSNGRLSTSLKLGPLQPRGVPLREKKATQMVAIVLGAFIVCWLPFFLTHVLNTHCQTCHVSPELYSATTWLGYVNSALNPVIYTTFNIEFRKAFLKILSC
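Cells plated overnight at 1500 cells/well, then exposed to library compounds with dopamine controls for 90 minutes at 37 degrees C. DiscoveRx reagent added for 30–60 minutes at room temperature; luminescence read, quantitative HTS format.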
D1 agonist = activates the human D1 dopamine receptor; P21728; HEK293 T-REx D1 cells, calcium flux, agonist mode; activation, % at 2 µM; 360,000 compounds, 1% hits; AID 504660; in the data active = activation above about 30%
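Tetracycline-induced HEK293 TREx D1 cells, force-coupled to calcium signalling, were dye-loaded with a no-wash calcium kit. Compound was pin-added after a 10 s baseline. Fluorescence was read kinetically at 1 cycle/s for 180 s, with calcium rises flagged as agonism.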
DRD3 agonist = agonists of human D3 dopamine receptor; D3R DiscoveRx beta-arrestin cells, luminescence, 90 min; 410,000 compounds, 0.58% hits; AID 652048; P35462; max activation, %; in the data active = max activation above about 30%
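Agonist mode: compounds and dopamine controls were applied to plated cells for 90 min at 37 degrees C after an overnight attachment at 1500 cells/well. Luminescent read-out followed 30 - 60 minutes at room temperature with DiscoveRx detection reagent.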
D1 antagonist = human D1 dopamine receptor antagonism | HEK293 TREx D1 cells, calcium flux, dopamine EC80; stronger effect = lower value | activity change, negative = inhibition, % at 10 µM | 360,000 compounds, 3.2% hits | AID 504652; in the data active = activity change below about -30%
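Calcium flux readout: force-coupled, inducible Hek293 Trex D1 line, cells induced overnight at 30 C with tetracycline, dye-loaded 30–90 min at RT. Antagonism scored against EC80 dopamine challenge given 180 s after compound.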
Large screens that a line does not name were inactive.

CCn1c(=O)n(CC)c2cc(S(=O)(=O)N3CCCCC3)c(C)cc21	DRD3 agonist 31
Cc1cc(=O)n2cc(-c3ccccc3)nc2[nH]1	none
COc1cccc(C(=O)Nc2c(C(=O)N3CCN(c4ccc(F)cc4)CC3)oc3ccccc23)c1	none (no result: D3 antag)
CCOc1ccc(CCNc2nc3c(c(=O)n(C)c(=O)n3C)n2CC)cc1OCC	D1 antagonist -31.3
O=C(COc1cc2oc(=O)c3c(c2cc1Cl)CCCC3)N1C[C@H]2C[C@@H](C1)c1cccc(=O)n1C2	D3 antag -58
CCN(CC)CCN(C(=O)c1ccc2c(c1)CCCC2)c1nc2ccc(F)cc2s1	none
COc1cccc(NC(=O)c2ccccc2-c2nc(-c3ccc(Cl)cc3)no2)c1	D1 antagonist -33.3
COC(=O)c1scc(-c2ccc(C)cc2)c1S(=O)(=O)N1CCN(c2ccc(OC)cc2)CC1	none (no result: D3 antag)
COc1ccc(OCCN2CCC(C(=O)NC(c3ccc(OC)cc3)c3ccccn3)CC2)cc1 (centres undefined)	D3 antag -66.8 (no result: D1 PAM, D1 agonist, D1 antagonist)
CC1CN(C(=O)COC(=O)c2ccccc2O)CC(C)O1 (centres undefined)	none
O=C(NN1C(=O)c2ccccc2C1=O)c1ccncc1	none
CC(C)CCN1CCN(Cc2ccsc2)CC1CCO (centres undefined)	none
O=C1CC(c2nnc(Cc3ccc(F)cc3)o2)CN1c1ccccc1 (centres undefined)	none (no result: D3 antag)
CC(C)NC(=O)Cn1c(SCC(=O)N2CCc3ccccc3C2)nc2ccccc21	none
COc1ccccc1-c1cc(C(=O)NC(C)c2ccccc2)no1 (centres undefined)	D3 antag -58.0, D1 antagonist -42.4
O=C(OCC1CCNCC1)c1ccc2c(c1)OCO2	none
CCC(C(=O)NC1CCCC1)N(Cc1ccc2c(c1)OCO2)C(=O)c1snc(C(N)=O)c1N (centres undefined)	D3 antag inconclusive
COc1ccc(C(CNC(=O)c2cccc(NS(=O)(=O)c3ccc(Br)cc3)c2)N(C)C)cc1 (centres undefined)	D3 antag -78
O=[N+]([O-])c1ccc(N/N=C/c2sc(N3CCOCC3)nc2-c2ccccc2)c(S(=O)(=O)Nc2ccc(Cl)cc2)c1	D3 antag -70, D1 agonist 62, D1 antagonist -35
Cc1cccc(C(=O)NC(=S)NNC(=O)c2ccc(Cl)cc2)c1	D1 agonist 172
Cc1oc2ccc(O)c(CN3CCN(C)CC3)c2c1C(=O)Nc1ccc(C(C)C)cc1	none (no result: D3 antag)
O=C1Nc2ccccc2C1(c1ccccc1)c1ccccc1	D1 agonist 33
Cc1cccc(N2CCN(S(=O)(=O)c3ccc(S(=O)(=O)N4CCCC4)cc3)CC2)c1C	none
O=C(NCc1cccnc1)c1nc(-c2ccc(C(F)(F)F)cc2)no1	D3 antag -59, D1 antagonist -40
O=S(=O)(Nc1ccc(-c2ccc(N3CCCC3)nn2)cc1)c1cc(F)ccc1F	none (no result: D3 antag)
COCCNC(=O)c1nn(-c2ccc(C)cc2)c(=O)n(C)c1=O	none (no result: D3 antag)
Cc1ccc(C(=O)C2CCN(S(=O)(=O)c3ccc(C(=O)O)cc3)CC2)cc1	none
O=C(NCC(c1cccnc1)N1CCN(Cc2ccccc2)CC1)C(=O)Nc1cccc(F)c1 (centres undefined)	none (no result: D3 antag)
CC(C)C[C@H](NC(=O)OC(C)(C)C)c1nnc(SCc2cccc(F)c2)o1	D1 agonist 31
COc1ccc(-n2cc(-c3ccccc3)c3c(N4CCN(CCO)CC4)ncnc32)cc1	D1 antagonist -35.8
COc1cccc(CNC(=O)c2cc(C)nc3ccccc23)c1	D1 antagonist -39
COc1ccc(/C=N/NC(=O)CCn2cnc3ccccc32)cc1	D1 antagonist -51
CCOc1ccccc1CNCCN1CCOCC1	none
Cc1c(NC(=O)CN2CCN(c3ccccc3)CC2)c(=O)n(-c2ccccc2)n1C	none
Cc1ccc(NC(=O)C(C)c2cccc(C(=O)c3ccccc3)c2)cc1O (centres undefined)	D1 antagonist -31.6
CCc1ccc(NC(=O)C(CC)n2c(=O)c(-c3ccccc3NC(C)=O)nc3ccccc32)cc1 (centres undefined)	none (no result: D3 antag)
O=C(CSc1ccccc1)N1CCc2c([nH]c3ccccc23)C1c1ccc(Cl)cc1 (centres undefined)	none (no result: D3 antag)
CCc1cccc(NC(=O)Nc2csc3c2CCCC3)c1	D1 antagonist -30 (no result: D3 antag)
CCCNC(=O)c1cc2n(n1)CCCN(Cc1ccc(F)cc1)C2=O	none (no result: D3 antag)
Cc1ccc(OCC(=O)Oc2cccc(C)c2)cc1	none (no result: D1 PAM, D1 agonist, D1 antagonist)
CCCN(CCC)C(=O)Cn1c(=O)n(-c2ccc(OC)cc2OC)c(=O)c2c3c(sc21)CCC3	none (no result: D3 antag)
CCOC(=O)C1CCN(C/C=C/c2ccccc2OC)CC1	D3 antag -67.8
CC(C)CC(c1nnnn1Cc1ccco1)N1CCN(C2CCCC2)CC1 (centres undefined)	D3 antag -60
CCCN(c1ccccc1F)S(=O)(=O)c1ccc2c(c1)C(C)(C)C(=O)N2C	none (no result: D3 antag)
COCC(=O)N1CCCC(C(=O)c2ccc3c4c(cccc24)CC3)C1 (centres undefined)	none
CCOC(=O)c1ccc(NC(=O)CC2C(=O)N(c3cccc(OC)c3)C(=O)N2Cc2cccnc2)cc1 (centres undefined)	none (no result: D3 antag)
CCOc1ccc(-c2cc(C(=O)N/N=C/c3cccnc3)c3ccccc3n2)cc1	none
Cc1sc2nc(Cc3ccccc3)[nH]c(=O)c2c1-c1ccccc1	none
O=C1COc2ccc(C(=O)COC(=O)CCCOc3ccccc3)cc2N1	none (no result: D1 PAM, D1 agonist, D1 antagonist)
NC(=O)c1ccccc1	D1 antagonist -98.8
COc1cccc(-c2c(C(=O)N/N=C/c3cccs3)nnn2-c2nonc2N)c1	D1 agonist 61
COc1ccc(N2CCN(C(=O)c3ccccc3Br)CC2)c([N+](=O)[O-])c1	D1 agonist 38, D1 antagonist -49
NC(=O)c1nsc(C(=O)N(c2ccc3c(c2)OCO3)C(C(=O)NCC2CCCO2)c2ccc(F)cc2)c1N (centres undefined)	D1 antagonist -77.0
COC(=O)c1onc(-c2ccccc2)c1C(=O)OC	D1 antagonist -36
Fc1ccccc1Cc1noc(CN2CCN(C/C=C/c3ccccc3)CC2)n1	D3 antag inconclusive, D1 antagonist -52.8
CC1(C)CC(=O)c2c(-c3cccs3)n[nH]c2C1	none (no result: D1 antagonist)
CN(c1ccccc1C(=O)O)S(=O)(=O)c1ccc2[nH]c(=O)oc2c1	none (no result: D3 antag)
Cc1ccc(CNC(=O)c2c(-c3cccc(Br)c3)noc2C)o1	none (no result: D3 antag)
OC(COc1ccc(OCc2ccccc2)cc1)CN1CCCCC1 (centres undefined)	none
